The source of these data is ChEMBL document CHEMBL3988442, “University of Dundee, Small-Polar-MMV Screening Library” (2021).

Hit rate of the full screen: of about 53,000 compounds, about 900 (1.7%) showed an effect of 50% or more. Only a selection was taken, and strong results are over-represented in it overall.

This experiment relates to Mycobacterium tuberculosis. In words: Cornell - Phenotypic assay to identify agents that inhibit growth of Mycobacterium tuberculosis. Format: functional. As to conditions: 10 mM as filed; unlikely as a test dose. More on the design: scale not given: direction of the effect not stated beside the values.
Take `CC(C)CCCNC(=O)Nc1ccc(F)c(C(N)=O)c1`: the “Percent Effect” value is recorded as -8.199%.

In the case of `CCNC(=O)[C@@H]1C[C@@H](NC(=O)Cc2cc(C)no2)CN1Cc1ccsc1`, the “Percent Effect” value is on record as -13.59%.

For the compound `Cc1nc(CCNC(=O)NCc2cccc(N(C)C)n2)cs1`, the “Percent Effect” value worked out at -57.29%.

Consider `COc1ccc(OC)c(C2CCN(Cc3nc(C)n4ccccc34)C2)c1` (stereo unspecified), for which the “Percent Effect” value was 51.45%.

Regarding `Cc1cc(C)n(CC2CN(CC(=O)NC(C3CC3)C3CC3)CCO2)n1` (stereo unspecified), the “Percent Effect” value is on record as -31.15%.

Consider `COCCN1C[C@@H](c2ccccc2)[C@@]2(CCN(CC(=O)N(C)C)C2=O)C1.O=C(O)C(F)(F)F`, for which the “Percent Effect” value is reported as 13.65%.

For the compound `CCOC1Sc2nnc(C)n2N=C1c1ccc(F)cc1` (stereo unspecified), the “Percent Effect” value stood at 27.03%.

Take `COc1cc(F)c(S(=O)(=O)Nc2cnc(O)cc2C)cc1OC`: the “Percent Effect” value came to 3.766%.

Turning to `CS(=O)(=O)CCCC(=O)Nc1cc(-c2cccc(F)c2F)n[nH]1`, the “Percent Effect” value is -2.681%.

Take `CC1CCN(C(=O)C2CC(=O)N(c3cnn(C(C)C)c3)C2)CC1` (stereo unspecified): the “Percent Effect” value is recorded as -3.187%.

Consider `Cc1cc2ccccc2n1CCC(=O)N1CCN(C)CC1C(N)=O` (stereo unspecified), for which the “Percent Effect” value worked out at 81.47%.

For `O=C(NCCCN1CCCC1=O)c1nc(-c2ccc3[nH]ccc3c2)no1`, the “Percent Effect” value was 3.66%.

In the case of `CCn1cc2c(n1)CN(Cc1ccc(F)cc1)CC2COCC1CC1.O=C(O)C(F)(F)F` (stereo unspecified), the “Percent Effect” value is recorded as 11.94%.

As for `CCN1CC(CN(C)c2cc(C)nc(N)n2)Oc2ccccc21` (stereo unspecified), the “Percent Effect” value is 100.1%.

Take `Cc1cc(F)ccc1N1CCC(N2C[C@@H](CN(C)C)[C@@H](CO)C2)CC1`: the “Percent Effect” value was 20.05%.

With `CC(C)(C)C(=O)NS(=O)(=O)c1ccc(F)cc1C(F)(F)F`, the “Percent Effect” value was 31.3%.

For `Cn1cc(CN2CCCCC2c2ccc(-c3cccc(Cl)c3)nc2)cn1` (stereo unspecified), the “Percent Effect” value is reported as 30.06%.

As to `NS(=O)(=O)NCc1cc(-c2ccco2)n(CC(F)(F)F)n1`, the “Percent Effect” value is 5.494%.

With `O=C(c1cnn2c(-c3ccco3)ccnc12)N1CCCCCC1`, the “Percent Effect” value is listed as 38.47%.

As to `CNC(=O)[C@@H]1CN(C(=O)COC)C[C@H]1c1ccnc(N2CCCC2)n1`, the “Percent Effect” value was 50.96%.

Regarding `CCOC(=O)c1c(NC(=O)C2CCN(C(C)=O)CC2)sc(C)c1CC`, the “Percent Effect” value was 0.6351%.

`CC(C)c1nccn1-c1nccnc1C1CCCN1Cc1cccnc1` (stereo unspecified): the “Percent Effect” value was determined as -9.727%.

With `CCOCCC(=O)Nc1cccc(Oc2ccccn2)c1`, the “Percent Effect” value turned out to be -2.089%.

As to `Cl.Cl.Clc1cccc(C[C@@H]2NCCC[C@@H]2Nc2ccccc2)c1`, the “Percent Effect” value was determined as 55.37%.

As for `COCCNc1ncc(-c2cc(C)no2)c(-c2ccco2)n1`, the “Percent Effect” value is -34.06%.

With `CCN(C(=O)Cc1ccc(NC(=O)NC2CC2)cc1)c1ccccc1`, the “Percent Effect” value is given as -6.305%.

As to `Cc1cc(-c2cnc(N3CCCC3)nc2C(C)C)on1`, the “Percent Effect” value is -0.9341%.

For `CN(CCCOc1ccccc1)Cc1nc2c(cnn2C)c(=O)[nH]1`, the “Percent Effect” value is given as 27.35%.

As for `Cc1ccc(C(=O)N2CCSCC2)cc1NC(C)C`, the “Percent Effect” value turned out to be 8.4%.

For the compound `CC(C)c1ccc(S(=O)(=O)N2CSCC2C(=O)NCC(F)(F)F)cc1` (stereo unspecified), the “Percent Effect” value is reported as 11.48%.

In the case of `c1ccc(OCc2nc(CNCCn3cccn3)cs2)cc1`, the “Percent Effect” value turned out to be -6.946%.

Take `N#Cc1ccc(N2CCC3(CC2)CC(OCc2cccnc2)CO3)cc1.O=C(O)C(F)(F)F` (stereo unspecified): the “Percent Effect” value was 25.8%.

On to `COc1ccc2c(c1)CC(C1CCOCC1)N(C(=O)c1ccnn1C)C2` (stereo unspecified), for which the “Percent Effect” value came to 13.18%.

On to `CCS(=O)(=O)CCNc1nc(C2CCCC2)nc2c1cnn2C`, for which the “Percent Effect” value was -9.599%.

`CC(=O)N[C@H]1CN(S(=O)(=O)N(C)Cc2ccccc2)C[C@@H]1C1CC1`: the “Percent Effect” value was 14.84%.

In the case of `Cc1ccc2nnc(C(=O)NCC3CCCC3)nc2c1`, the “Percent Effect” value stood at 99.7%.

For `CC(=O)N1CCC(CSCc2ccco2)CC1`, the “Percent Effect” value is on record as 7.881%.

For `CCOCC(O)CN1CCN(C(=O)c2ccncc2)CC1` (stereo unspecified), the “Percent Effect” value is recorded as 18.36%.

Take `Cc1cc2n(n1)CC(CNC1CCN(Cc3ccccc3C)CC1)CN2` (stereo unspecified): the “Percent Effect” value is given as 1.638%.

As for `CC(C)Oc1ccccc1C1CC(=O)Nc2nc(N3CCOCC3)sc21` (stereo unspecified), the “Percent Effect” value was 106.3%.

Turning to `CC(C)c1nn(C)c(N(C)C)c1CNC1CCN(C2CC2)CC1.Cl`, the “Percent Effect” value is reported as 42.5%.

As to `CN(C)C[C@@H]1C[C@@H]2CN(C(=O)Cc3cccs3)CC[C@@H]2N1C`, the “Percent Effect” value came to -13.85%.

Take `c1ccc2oc(CCCN3CCCCC3Cn3cncn3)nc2c1` (stereo unspecified): the “Percent Effect” value stood at 60.48%.

For `Clc1ccc(CNc2ccc(Cl)cn2)cc1`, the “Percent Effect” value is -25.47%.

As to `CO[C@@H]1CC[C@@H](NS(=O)(=O)c2cn(C)nc2C)[C@H]1O`, the “Percent Effect” value amounted to 50.32%.

Consider `COC1(CNC(=O)c2ccoc2)CCSC1` (stereo unspecified), for which the “Percent Effect” value is given as -5.057%.

As to `CN(C)c1cc(C2CCCN(C(=O)c3noc4c3CCCC4)C2)ccn1` (stereo unspecified), the “Percent Effect” value was 38.49%.

As to `COc1cc(C2CC(=O)Oc3cc(C)[nH]c(=O)c32)ccc1O` (stereo unspecified), the “Percent Effect” value is on record as 15.79%.

As for `CN(C)CCN1C(=O)CCC12CCCN(C(=O)c1cccnc1)CC2.O=C(O)C(F)(F)F.O=C(O)C(F)(F)F` (stereo unspecified), the “Percent Effect” value is 28.27%.

With `Cc1ccc(S(=O)(=O)c2ncccc2CN2CCCC2)cc1`, the “Percent Effect” value was -5.255%.

Turning to `CN1CCOC(C)(C(=O)N2CCN(C3CCCC3)CC2)C1` (stereo unspecified), the “Percent Effect” value is reported as -58.81%.
